# Data: PubChem BioAssay (Tox21)
# A number with no mark means an inactive call. Calls of active or inactive are those of the source. Calls come from the whole dose curve; as a rule, active = well fitted curve in the direction sought with a large enough effect in the repeat runs; inconclusive = weak or mixed curves; inactive = flat fitted curve, though single readings scatter.
# Assay: qHTS assay to test for compound auto fluorescence at 590 nm (red) in HEK293 cell free culture (AID 720683)
# Settings: cell-free medium autofluorescence, Ex540/Em590 red; series mostly up to 91.3 µM; fluorescence, % of fluorescent control: at the top concentration
# Procedure, shortened: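 Tox21 10K library compounds were pinned into cell-free DMEM with 10% FBS and fluorescence was read at excitation 540 nm. Activity is expressed as Rose Bengal sodium equivalency.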
# % is set by controls: 0 for no effect and ±100 for the full control effect.
SMILES,"fluorescence, % of fluorescent control",outcome
NC(=O)CI,0.0309%,
O=C(CCl)c1ccc(Cl)cc1Cl,,inactive
CO/C=C(/C(=O)OC)c1ccccc1COc1cccc(C(F)(F)F)n1,-0.0317%,
[CH3][Sn]([CH3])([Cl])[Cl],,inactive
Cc1ccc(-c2c(Cl)nc(C#N)n2S(=O)(=O)N(C)C)cc1,0.0503%,
CCN(C)N=O,-0.0124%,
CCC(Br)(CC)C(=O)NC(N)=O,0.0929%,
N#Cc1cc(I)c(O)c(I)c1,-0.296%,
O=[N+]([O-])C(Br)(CO)CO,,inactive
COCCOCCO,0.623%,
Nc1ccc(N=Nc2ccc(-c3ccc(N=Nc4c(S(=O)(=O)O)cc5cc(S(=O)(=O)O)c(N=Nc6ccccc6)c(O)c5c4N)cc3)cc2)c(N)c1,0.0027%,
O=C1C(Cl)C(CCl)CN1c1cccc(C(F)(F)F)c1 (configuration not stated),-0.221%,
CCOC(=O)[C@]1(c2ccccc2)Oc2ccccc2[C@@H]1N,0.0115%,
O=C1NCN(c2ccccc2)C12CCN(CCCOc1ccc(F)cc1)CC2,-0.0335% [at 46 µM],
CCC(C)(NC(=O)c1cc(Cl)c(C)c(Cl)c1)C(=O)CCl (configuration not stated),-0.364%,
NS(=O)(=O)C(F)(F)C(F)(F)C(F)(F)C(F)(F)C(F)(F)C(F)(F)C(F)(F)C(F)(F)F,0.17%,
CCn1cc[n+](C)c1,,inactive

SMILES,"fluorescence, % of fluorescent control",outcome
O=NN1CCNCC1,-0.0578% [at 95.7 µM],
CC(=O)c1cc2c(cc1C)C(C)(C)C(C)CC2(C)C (configuration not stated),-0.388%,
O=C=Nc1ccc(Cl)cc1,0.132%,
CCOP(=S)(OCC)Oc1cc(Cl)c(Br)cc1Cl,0.47%,
C=CCN1CC[C@]23c4c5ccc(O)c4O[C@H]2C(=O)CC[C@@]3(O)[C@H]1C5,,inactive
Nc1ccc([N+](=O)[O-])cc1[N+](=O)[O-],0.0088%,
CC(C)N(CCC(C(N)=O)(c1ccccc1)c1ccccn1)C(C)C (configuration not stated),0.088% [at 46 µM],
C(=NC1CCCCC1)=NC1CCCCC1,,inactive
CC1(C)CCC(Cc2ccc(Cl)cc2)C1(O)Cn1cncn1 (configuration not stated),0.0118%,
ClCc1ccccc1,-0.161%,
O=C(O)c1ccccc1C(=O)Nc1cccc2ccccc12,-0.19%,
Clc1cccc2ccccc12,0.0171%,
CCCCN=C=O,0.0427%,
CN1C(=O)C(O)N=C(c2ccccc2)c2cc(Cl)ccc21 (configuration not stated),,inactive
Cn1cc[n+](C)c1 (tested in a mixture with another compound),0.125%,
C=COC(C)=O,0.0156% [at 95.7 µM],
COC(C)(C)CCC[C@H](C)C/C=C/C(C)=C/C(=O)OC(C)C,0.0252%,

# Assay: qHTS assay to test for compound auto fluorescence at 590 nm (red) in HepG2 cell free culture (AID 720684)
# Settings: cell-free medium autofluorescence, red 540/590 nm; series mostly up to 91.3 µM; fluorescence, % of Rose Bengal: at the top concentration
# Procedure, shortened: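 Measured in medium alone (MEM containing 10% FBS) following pintool addition of compound; emission at 590 nm with 540 nm excitation, referenced to Rose Bengal sodium.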
SMILES,"fluorescence, % of Rose Bengal",outcome
NC(=O)CI,0.0426%,
O=C(CCl)c1ccc(Cl)cc1Cl,,inactive
CO/C=C(/C(=O)OC)c1ccccc1COc1cccc(C(F)(F)F)n1,0.102%,
[CH3][Sn]([CH3])([Cl])[Cl],,inactive
Cc1ccc(-c2c(Cl)nc(C#N)n2S(=O)(=O)N(C)C)cc1,-0.0265%,
CCN(C)N=O,-0.0232%,
CCC(Br)(CC)C(=O)NC(N)=O,-0.0209%,
N#Cc1cc(I)c(O)c(I)c1,-0.073%,
O=[N+]([O-])C(Br)(CO)CO,,inactive
COCCOCCO,0.445%,
Nc1ccc(N=Nc2ccc(-c3ccc(N=Nc4c(S(=O)(=O)O)cc5cc(S(=O)(=O)O)c(N=Nc6ccccc6)c(O)c5c4N)cc3)cc2)c(N)c1,-0.0683%,
O=C1C(Cl)C(CCl)CN1c1cccc(C(F)(F)F)c1 (configuration not stated),-0.0343%,
CCOC(=O)[C@]1(c2ccccc2)Oc2ccccc2[C@@H]1N,-0.0051%,
O=C1NCN(c2ccccc2)C12CCN(CCCOc1ccc(F)cc1)CC2,-0.0283% [at 46 µM],
CCC(C)(NC(=O)c1cc(Cl)c(C)c(Cl)c1)C(=O)CCl (configuration not stated),-0.147%,
NS(=O)(=O)C(F)(F)C(F)(F)C(F)(F)C(F)(F)C(F)(F)C(F)(F)C(F)(F)C(F)(F)F,0.136%,
CCn1cc[n+](C)c1,,inactive

SMILES,"fluorescence, % of Rose Bengal",outcome
O=NN1CCNCC1,0.14% [at 95.7 µM],
CC(=O)c1cc2c(cc1C)C(C)(C)C(C)CC2(C)C (configuration not stated),-0.334%,
O=C=Nc1ccc(Cl)cc1,-0.0172%,
CCOP(=S)(OCC)Oc1cc(Cl)c(Br)cc1Cl,-0.0693%,
C=CCN1CC[C@]23c4c5ccc(O)c4O[C@H]2C(=O)CC[C@@]3(O)[C@H]1C5,,inactive
Nc1ccc([N+](=O)[O-])cc1[N+](=O)[O-],0.12%,
CC(C)N(CCC(C(N)=O)(c1ccccc1)c1ccccn1)C(C)C (configuration not stated),-0.161% [at 46 µM],
C(=NC1CCCCC1)=NC1CCCCC1,,inactive
CC1(C)CCC(Cc2ccc(Cl)cc2)C1(O)Cn1cncn1 (configuration not stated),-0.221%,
ClCc1ccccc1,-0.107%,
O=C(O)c1ccccc1C(=O)Nc1cccc2ccccc12,-0.0346%,
Clc1cccc2ccccc12,-0.125%,
CCCCN=C=O,0.206%,
CN1C(=O)C(O)N=C(c2ccccc2)c2cc(Cl)ccc21 (configuration not stated),,inactive
Cn1cc[n+](C)c1 (tested in a mixture with another compound),0.193%,
C=COC(C)=O,-0.0308% [at 95.7 µM],
COC(C)(C)CCC[C@H](C)C/C=C/C(C)=C/C(=O)OC(C)C,0.0013%,

# Assay: qHTS assay to test for compound auto fluorescence at 460 nm (blue) in HepG2 cell free culture (AID 720685)
# Settings: Cell-free culture medium, blue autofluorescence 405/460 nm; series mostly up to 91.3 µM; fluorescence, % of fluorescent control: at the top concentration
# Procedure, shortened: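 Compound (23 nL) or DMSO pinned into cell-free MEM with 10% FBS; blue fluorescence read at 405/460 nm excitation/emission, expressed as auto-fluorescence equivalency to triamterene.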
SMILES,"fluorescence, % of fluorescent control",outcome
NC(=O)CI,-0.0368%,
O=C(CCl)c1ccc(Cl)cc1Cl,,inactive
CO/C=C(/C(=O)OC)c1ccccc1COc1cccc(C(F)(F)F)n1,0.156%,
[CH3][Sn]([CH3])([Cl])[Cl],,inactive
Cc1ccc(-c2c(Cl)nc(C#N)n2S(=O)(=O)N(C)C)cc1,-0.0331%,
CCN(C)N=O,0.117%,
CCC(Br)(CC)C(=O)NC(N)=O,0.0267%,
N#Cc1cc(I)c(O)c(I)c1,-0.104%,
O=[N+]([O-])C(Br)(CO)CO,,inactive
COCCOCCO,-0.14%,
Nc1ccc(N=Nc2ccc(-c3ccc(N=Nc4c(S(=O)(=O)O)cc5cc(S(=O)(=O)O)c(N=Nc6ccccc6)c(O)c5c4N)cc3)cc2)c(N)c1,0.0252%,
O=C1C(Cl)C(CCl)CN1c1cccc(C(F)(F)F)c1 (configuration not stated),-0.155%,
CCOC(=O)[C@]1(c2ccccc2)Oc2ccccc2[C@@H]1N,-0.0073%,
O=C1NCN(c2ccccc2)C12CCN(CCCOc1ccc(F)cc1)CC2,0.0183% [at 46 µM],
CCC(C)(NC(=O)c1cc(Cl)c(C)c(Cl)c1)C(=O)CCl (configuration not stated),-0.236%,
NS(=O)(=O)C(F)(F)C(F)(F)C(F)(F)C(F)(F)C(F)(F)C(F)(F)C(F)(F)C(F)(F)F,-0.0577%,
CCn1cc[n+](C)c1,,inactive

SMILES,"fluorescence, % of fluorescent control",outcome
O=NN1CCNCC1,-0.0156% [at 95.7 µM],
CC(=O)c1cc2c(cc1C)C(C)(C)C(C)CC2(C)C (configuration not stated),-0.0293%,
O=C=Nc1ccc(Cl)cc1,-0.0805%,
CCOP(=S)(OCC)Oc1cc(Cl)c(Br)cc1Cl,-0.268%,
C=CCN1CC[C@]23c4c5ccc(O)c4O[C@H]2C(=O)CC[C@@]3(O)[C@H]1C5,,inactive
Nc1ccc([N+](=O)[O-])cc1[N+](=O)[O-],-0.446%,
CC(C)N(CCC(C(N)=O)(c1ccccc1)c1ccccn1)C(C)C (configuration not stated),0.0279% [at 46 µM],
C(=NC1CCCCC1)=NC1CCCCC1,,inactive
CC1(C)CCC(Cc2ccc(Cl)cc2)C1(O)Cn1cncn1 (configuration not stated),0.103%,
ClCc1ccccc1,-0.1%,
O=C(O)c1ccccc1C(=O)Nc1cccc2ccccc12,0.496%,
Clc1cccc2ccccc12,0.0445%,
CCCCN=C=O,0.118%,
CN1C(=O)C(O)N=C(c2ccccc2)c2cc(Cl)ccc21 (configuration not stated),,inactive
Cn1cc[n+](C)c1 (tested in a mixture with another compound),0.0019%,
C=COC(C)=O,-0.0682% [at 95.7 µM],
COC(C)(C)CCC[C@H](C)C/C=C/C(C)=C/C(=O)OC(C)C,0.0247%,
